Results on 23 compounds are retold here after PubChem BioAssay.

In general, inhibition refers to the relative decrease from the control value, in per cent.

Values without a mark were called inactive. Active and inactive are the calls of the source.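 Rule for the calls: active = inhibition of the reporter signal at or above 50%; inactive = inhibition below 50%.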

The experiment in a line: inhibitors of poly I:C-induced TLR3 signaling, primary screen, cell-based, poly I:C stimulus, luciferase, 10K MLSCN set (AID 602277). As to conditions: HEK293-TLR3 RL24 IRF3 luciferase reporter, at 10 µM, active compounds read high.
With `COc1ccc(-c2noc(COc3ccc(Cl)c(C)c3)n2)cc1`, the inhibition was 20.3%.

Consider `CN(CC(=O)Nc1sccc1C#N)C1CCCCC1`, for which the inhibition was 99.3% (active).

`COc1ccccc1-c1cc2nc(C)c(CCC(=O)NCc3ccco3)c(C)n2n1`: the inhibition was 16.6%.

Turning to `Cc1cc(C)c2cc3c(ccn3C3OC[C@H](O)[C@H](O)[C@H]3O)cc2n1` (stereo partly drawn), the inhibition is 27.3%.

Consider `CCOc1cc(NC(=O)c2ccccn2)c(OCC)cc1NC(=O)CC(C)C`, for which the inhibition is -24.5%.

Take `COc1ccc(S(=O)(=O)N(CCN2CCOCC2)Cc2cc(OC)ccc2OC)cc1`: the inhibition is 33.5%.

In the case of `CC1(C)CC(=O)CC(C)(C)N1OC(=O)c1ccccn1`, the inhibition was 25.3%.

On to `Nc1ccc(-n2c(N)c(C(=O)NCc3ccc4c(c3)OCO4)c3nc4ccccc4nc32)cc1`, for which the inhibition is 3.26%.

In the case of `CC12CCC(C(=O)O)(c3nc(C#N)c(C#N)nc31)C2(C)C` (stereo not drawn), the inhibition was 21.6%.

As for `CN(C)c1ccc(C(=O)OCC(=O)NC2CCCCC2)cc1`, the inhibition was 10.9%.

For `CCOC(=O)N1CCN(Cc2nc3c(c(=O)[nH]c(=O)n3C)n2Cc2cc(C)ccc2C)CC1`, the inhibition was 27.4%.

Regarding `C#CC1(O)CC(C)N(C)C(C)C1` (stereo not drawn), the inhibition was 17.2%.

As to `O=C(CN(CC1CCCO1)C(=O)CCC(=O)Nc1ccccn1)NCC1CCCO1` (stereo not drawn), the inhibition was 15.3%.

Turning to `CC(=O)c1ccc2c3c(cccc13)C(=O)N(c1c(C)nn(C)c1C)C2=O`, the inhibition is -10.1%.

For `CC(C)[C@H](NC(=O)NCc1ccc(Cl)cc1)C(=O)O`, the inhibition was 19.3%.

With `COc1ccc(-n2c(Cc3cccn3C)nnc2SCC(=O)Nc2cccc(Cl)c2)cc1`, the inhibition is 19.5%.

With `COC(=O)/C=c1\sc2ncnn2c1=O`, the inhibition was 26.1%.

As for `COCc1nnc(NC(=O)c2ccc(NC(C)=O)cc2)s1`, the inhibition is -14.7%.

Turning to `Cc1cc(/C=N/n2cnnc2)c(C)n1-c1cccc(Cl)c1`, the inhibition is 21.5%.

In the case of `C=CCNC(=O)C1CC(=O)N(c2ccc(OCC(=O)Nc3ccc(OC)cc3)cc2)C1` (stereo not drawn), the inhibition was 5.9%.

For `Cc1cc2c(cc(C(=O)OCC(=O)NCc3cccs3)n2C(C)C)o1`, the inhibition was 77.6% (active).

Turning to `COc1ccc(C)cc1C(=O)CCC(=O)Nc1ccccc1N1CCOCC1`, the inhibition was 18.2%.

Regarding `CC(C)(C)c1ccc(-c2nnc(SCCC#N)n2C2CCCC2)cc1`, the inhibition was 10.8%.
